# PTHR1 ag = qHTS for PTHR1 Agonists: Primary Screen; HEK293 GP2 PTHR1 cells, GloSensor cAMP luminescence, 1 h; Potency, µM (highest dose often 115 µM), inactives show at the top dose activation, usual class: activators; 410,000 compounds, 0.075% hits; note: nearly all actives have a fitted effect of over 55% in size
#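 HEK-293-derived GP2 cells expressing PTHR1 and a GloSensor cAMP reporter, 3,000/well, plated overnight, given luciferin plus IBMX (each 0.5 mM as added) for 1 h at 37 °C, then compound for 1 h at 37 °C. Luminescence was read after 15 min at room temperature.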
# GLP1R ag = qHTS of GLP-1 Receptor Agonists | Glucagon-like peptide 1 receptor (Homo sapiens), P43220 | HEK293 GLP-1R CRE-luciferase, luminescence, 4-6 h; cells express a hypersensitive GLP-1R form | Potency, µM (doses to about 45.6 µM), for inactives: at the highest dose activation, most hits filed as activators | 380,000 compounds, 0.007% hits | AID 624172, 2012; note: % of control where 0% means no effect
# Target sequence (P43220 whole entry, looked up): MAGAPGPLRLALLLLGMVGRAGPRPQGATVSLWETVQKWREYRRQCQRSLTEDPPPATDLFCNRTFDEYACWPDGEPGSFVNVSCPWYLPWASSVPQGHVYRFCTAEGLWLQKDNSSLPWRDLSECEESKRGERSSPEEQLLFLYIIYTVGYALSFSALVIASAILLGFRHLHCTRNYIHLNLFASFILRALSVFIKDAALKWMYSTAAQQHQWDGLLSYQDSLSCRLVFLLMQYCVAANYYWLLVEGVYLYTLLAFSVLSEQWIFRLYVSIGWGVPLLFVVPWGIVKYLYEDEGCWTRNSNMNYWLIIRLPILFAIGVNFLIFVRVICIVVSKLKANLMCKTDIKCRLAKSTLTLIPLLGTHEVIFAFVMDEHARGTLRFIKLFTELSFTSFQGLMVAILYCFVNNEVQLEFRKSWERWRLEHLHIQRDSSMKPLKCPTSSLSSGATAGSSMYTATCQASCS
# GLP1R inv ag = qHTS of GLP-1 Receptor Inverse Agonists (Inhibition Mode). Glucagon-like peptide 1 receptor (Homo sapiens), P43220. HEK293 GLP-1R CRE-luciferase, luminescence, 24 h; GLP-1R form is constitutively active. Potency, µM (series often up to 38.3 µM), without a hit: at the top dose activity change, negative = inhibition, actives largely listed as inhibitors. 410,000 compounds, 1.6% hits. AID 624417, 2012; note: % is set by controls: 0 for no effect and ±100 for the full control effect; nearly all actives have a fitted effect of over 55% in size
#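 Using stably transfected HEK293 (constitutively active GLP-1R, cAMP-luciferase reporter), compounds were incubated 24 hr and luciferase measured by luminescence.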
# HEK293 tox = qHTS of GLP-1 Receptor Inverse Agonists: Cytotox Screen | HEK293 cAMP-luciferase reporter cells, luminescence, 24 h | Potency, µM (titrated, usually from 38.3 µM), for the others: at the highest dose activity change, negative = inhibition, usual class: inhibitors | 410,000 compounds, 0.13% hits | AID 624418, 2012;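 note: loss of luciferase light is scored as toxicity; % is set by controls: 0 for no effect and ±100 for the full control effect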
#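 To flag toxic compounds, the library was rerun on cells for 24 hr at 37 deg C and 5% CO2. Viability-linked luminescence was captured 12 min after adding luciferase detection reagent.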
# The depositor's hits bear a star; i = inactive; ? = inconclusive; . = not tested or not shown; [ ] = remark or other dose. An excerpt weighted towards active compounds, which were near 1.7% of everything screened. Calls come from the whole dose curve; as a rule, active = well fitted curve in the direction sought with a large enough effect; inconclusive = small, poorly fitted or top-dose-only effect, or another doubt; inactive = no such curve, though single readings can be large; an effect the other way counts as inactive or inconclusive. Potency is the fitted concentration of half-maximal effect.
SMILES,PTHR1 ag,GLP1R ag,GLP1R inv ag,HEK293 tox
Cc1ccc2ncc(C(=O)c3ccc(C)c(C)c3)c(S(=O)(=O)c3ccc(F)cc3)c2c1,-24%,.,13µM*,-17%
CCc1ccc(CNc2nc3nc(C)c(Cc4ccccc4)c(=O)n3[nH]2)cc1,-22%,.,6%,8%
CCSc1nn(CC(=O)Nc2cccc(CC)c2)c(N)c1S(=O)(=O)c1ccccc1,-77%,.,?,-10%
COc1ccc(CN2C(=O)C(NC(=O)c3ccccc3C)(C(F)(F)F)N=C2c2ccccc2)cc1 (stereo not given),-3%,6%,?,-10%
CCOC(=O)c1sc(NC(=O)c2cc(CC)on2)c(C(=O)OCC)c1C,i,.,2%,5%
CC(C)c1ccc(/C=C(\c2nc3ccccc3[nH]2)S(=O)(=O)c2ccccc2)cc1,-97%,-20%,?,-24%
O=C(c1ccco1)N1c2ccccc2Sc2ccccc21,-28%,0%,?,-9%
S=C(NCc1ccccc1)C(=S)NCc1ccccc1,i,11%,10µM*,3%
Cc1ccc(S(=O)(=O)N2CCN(CC(=O)Nc3ccc(N4CCOCC4)cc3)CC2)cc1C,-1%,-1%,0%,-2%
O=C(Nc1cccc(Cl)c1)OCCOC(=O)Nc1cccc(Cl)c1,i,13%,10µM*,?
O=C1N(c2ccccc2)C(c2ccc(Cl)cc2)N2CCCN12 (stereo not given),-7%,0%,?,-8%
CCOc1ccc(Nc2nc(NCC3CCCO3)c3ccccc3n2)cc1 (stereo not given),-29%,2%,3.5µM*,?
COc1ccccc1N1CCN(c2nc(-c3ccc(C)cc3)nc3ccccc23)CC1,-76%,.,?,-15%
CCOC(=O)C1=C(CS(=O)(=O)c2ccc(C(C)(C)C)cc2)NC(=O)NC1c1cccc(OC)c1 (stereo not given),i,0%,?,-6%
Cc1ccc(OCCCCCCN2CCNCC2)cc1,-22%,14%,2.2µM*,-25%
COc1ccc(/C=C/c2ccc3cccc(O)c3n2)c(OC)c1OC,-26%,-4%,2.5µM*,-21%
Cc1ccc2c(CNCCc3ccco3)c(C(=O)O)n(Cc3ccc(F)cc3)c2c1,-8%,-2%,?,-17%
O=C(Cn1cc(/C=C\[N+](=O)[O-])c2ccccc21)Nc1ccccc1,-28%,-4%,7.1µM*,?
COc1ccc(CNn2c(-c3cccs3)nc3ccccc3c2=O)cc1OC,-19%,9%,10µM*,0%
CSc1ccc(NC(=O)NCCCN2CCC(Cc3ccccc3)CC2)cc1,i,2%,7.9µM*,?
CC(C)NC(=O)CSc1nc2ccccc2c(=O)n1Cc1ccc(C(=O)NC(C)C)cc1,i,2%,31%,4%
CCc1c(C#N)c(SCCC(=O)Nc2ccc(C)cc2)nc2c1C(=O)CC(C)(C)C2,-1%[57.5 µM],-17%,2.8µM*,-7%
OC(CNCCc1ccc(Cl)cc1)COc1ccc2ccccc2c1 (stereo not given),i,7%,?,?
CC(C)(C)c1ccc(CSC2=Nc3ccccc3C3=NC(CC(=O)NCc4cccs4)C(=O)N23)cc1 (stereo not given),i,.,10µM*,13%
O=C(Nc1ccc(F)c(F)c1)c1ccc(F)c(S(=O)(=O)N2CCC3(CC2)OCCO3)c1,-42%,-1%,3.5µM*,-11%
SMILES,PTHR1 ag,GLP1R ag,GLP1R inv ag,HEK293 tox
CCN(CCCNC(=O)CCc1nc(-c2ccc(C)cc2)no1)c1cccc(C)c1,-19%,4%,10µM*,5%
COc1cc(-c2nc3ccc(C)cn3c2Nc2ccc(Cl)cc2)ccc1O,-16%,.,3.5µM*,?
O=C(CCCN1C(=O)/C(=C/c2ccccc2Cl)SC1=S)N1CCCC1,-24%,-7%,10µM*,?
CCOc1ccc(NC(=O)CCSc2nc3c(c(CC)c2C#N)C(=O)CC(C)(C)C3)cc1,i,-9%,?,8%
COc1ccc(C(=O)Oc2c(Sc3ccccc3)c(C)nn2-c2ccccc2)cc1OC,-27%,.,?,-21%
CC(C)(C)c1ccc(C(=O)NC2(C(F)(F)F)NC(=O)N(CCc3ccccc3)C2=O)cc1 (stereo not given),-30%,-5%,13µM*,-32%
CCOc1ccccc1C1N=C(c2ccc(OC)cc2)CC(c2ccccc2O)N1 (stereo not given),-16%,-12%,11%[0.307 µM],0%[0.307 µM]
CCOc1cccc(CC(=O)N2CCc3c([nH]c4ccccc34)C2c2ccc(SC)cc2)c1OCC (stereo not given),i,1%,1%,-4%
COc1cccc(NC(=O)CN(C)C(=O)c2cc(-c3ccccc3)nc3ccccc23)c1,i,-10%,?,?
CC1CCCCN1CCCNC(=O)c1ccc2c(c1)NC(=O)CN2C (stereo not given),-20%,9%,14%,7%
O=C(/C=C/c1ccc2c(c1)OCO2)NCCSCc1ccc(Cl)cc1,-4%[57.5 µM],10%,5µM*,-13%
CCCCN(CCCNC(=O)CN1N=C(c2ccccc2)CCC1=O)c1ccccc1,i,.,10µM*,-1%
Cc1ccc(C)c(CN2CCC(CNC(=O)Nc3ccc(F)c(Cl)c3)CC2)c1,-67%,1%,?,?
O=C(NCCc1ccc(C(F)(F)F)cc1)C1COc2ccccc2O1 (stereo not given),i,8%,?,-3%
CCOc1ccc(N(CC(=O)Nc2ccc(C)c(C)c2)S(=O)(=O)c2c(C)noc2C)cc1,i,7%,10µM*,14%
C=C(C)c1cccc(C(C)(C)NC(=O)Nc2nnc(C(C)C)s2)c1,i,9%,10µM*,8%
CCc1ccccc1Nc1nc(-c2cccnc2)cs1,-40%,-6%,11µM*,-13%
CCCCOc1ccccc1Cn1c(=O)oc2ccccc21,-11%[57.5 µM],-9%,5.6µM*,-9%
C/C(=N\NC(=S)NC1CCCCC1)c1ccccc1,-17%,6%,5.6µM*,?
CCCCCCCC(=O)CC[C@H]1[C@@H](C/C=C/CCCC(=O)OC(C)C)[C@@H](O)C[C@H]1O,.,-7%,.,.
CCNC(=O)c1c2c(nc3ccccc13)C(=O)N(C1CCCCC1)C2,?,.,-6%,-10%
Cc1cccc2sc(N(Cc3cccnc3)C(=O)c3cccs3)nc12,i,.,-21%,-3%
Cc1ccc(NC2=C(N3CCOCC3)C(=O)c3ccccc3C2=O)cc1,-96%,13%,-13%,10µM*

# Screening results (PubChem BioAssay)
